Inhibition data for 61 molecules are collected here from PubChem BioAssay AID624330 (Southern Research Specialized Biocontainment Screening …, 2012).

Each structure is given as a SMILES string. About 2,100 (0.62%) of roughly 340,000 compounds were called active. These entries were drawn from the full list. Results with a measured potency or affinity are listed apart. Values without a mark were called inactive.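 How the source made its calls: active means first-screen hits whose inhibition reached a set limit at any dose in the follow-up dose series; inconclusive means inhibition above the set first-screen limit but never retested; inactive means the rest.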

Rac GTPase-activating protein 1 (Homo sapiens), sequence (Q9H0H5 whole entry, looked up): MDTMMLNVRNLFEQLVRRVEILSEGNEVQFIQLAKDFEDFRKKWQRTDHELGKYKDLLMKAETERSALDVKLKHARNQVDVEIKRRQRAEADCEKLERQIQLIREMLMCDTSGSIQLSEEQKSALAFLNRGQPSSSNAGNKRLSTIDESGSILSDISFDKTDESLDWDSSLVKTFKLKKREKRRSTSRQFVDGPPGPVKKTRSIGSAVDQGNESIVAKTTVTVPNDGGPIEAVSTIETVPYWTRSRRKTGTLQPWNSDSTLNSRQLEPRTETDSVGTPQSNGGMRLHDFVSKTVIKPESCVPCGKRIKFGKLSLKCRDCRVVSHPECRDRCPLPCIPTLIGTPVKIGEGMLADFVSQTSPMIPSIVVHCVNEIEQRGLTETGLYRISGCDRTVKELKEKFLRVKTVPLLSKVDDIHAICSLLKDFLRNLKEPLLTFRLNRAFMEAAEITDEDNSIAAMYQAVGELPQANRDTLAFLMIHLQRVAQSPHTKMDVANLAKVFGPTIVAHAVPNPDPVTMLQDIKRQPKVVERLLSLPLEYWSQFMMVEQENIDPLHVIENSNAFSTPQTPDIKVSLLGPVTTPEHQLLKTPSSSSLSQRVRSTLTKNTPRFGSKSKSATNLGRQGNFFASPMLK

This experiment has as its target Rac GTPase-activating protein 1 (Homo sapiens) (UniProt Q9H0H5). The experiment in a line: blockers of MgcRacGAP-driven Rac1 GTP hydrolysis – biochemical, ADP Hunter fluorescence, primary and confirmatory, confirmation (AID 624330).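 Further: fluorescence reports GDP produced by GAP-driven GTP hydrolysis.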 As to conditions: MgcRacGAP-stimulated Rac1 GTP hydrolysis, at 30 µM, active compounds read high, GST-tagged Rac1 F28L mutant substrate.
Consider `Cc1cc(Br)ccc1NC(=O)CCSc1ccccc1`, for which the inhibition was 2.79%.

As to `Cc1ccc(NC(=O)c2cc(N(C)C)ccc2[P+](=O)O)cc1`, the inhibition is 4.54%. For the molecule `Cc1ccc(C(=O)O)cc1N1CCCC1=O`, the inhibition is -7.73%. Consider `CCC(Sc1nc2n[nH]c(C)c2c(=N)n1-c1ccc(C)c(Cl)c1)C(=O)N1CCOCC1` (stereo unspecified), for which the inhibition is 8.01%. Regarding `Oc1ccccc1CN1CCCC(N2CCc3ccccc3C2)C1` (stereo unspecified), the inhibition is 12.1%. On to `c1ccc2c(c1)CCN(C1CCCCC1)C2`, for which the inhibition is 26.9%. The value for `COCCN(CCOC)C(=O)COC(=O)c1ccc(Cl)c(S(=O)(=O)N(C)c2ccccc2)c1` was 3.9%; that for `CC1=C(SCc2ccccc2)C(=O)c2ccccc2C1=O` was -10.4%; that for `O=S1(=O)N=C(SCCO)c2ccccc21` was 4.31%. Consider `Cc1ccc(OCCNC(=O)C(C)SCC(=O)Nc2ccc(F)cc2)cc1` (stereo unspecified), for which the inhibition was 1.75%. On to `O=C1C=CC(=O)N1c1ccc(O)cc1`, for which the inhibition was 15.3%. `O=C(O)c1ccc2c(c1)C(=O)N(c1ccc(Nc3ccccc3)cc1)C2=O`: the inhibition is 9.3%. Take `O=C(c1ccc(Cl)c(Cl)c1)c1cc(-c2ccccn2)c(N2CCOCC2)s1`: the inhibition was 6.1%. `O=C(c1ccc(Cl)c(S(=O)(=O)N2CCCCC2)c1)N1CCN(c2ccccc2)CC1`: the inhibition was 11.4%. As to `COc1ccc(-c2cc(C(=O)N3CCN(c4ccccc4)CC3)c3ccccc3n2)cc1`, the inhibition was -2.68%. As for `O=C(c1ccc(Cl)c(S(=O)(=O)N2CCCC2)c1)N1CCN(c2ccc(F)cc2)CC1`, the inhibition was 6.75%. The value for `COc1ccc(N2CCN(C(=O)c3cc(C4CC4)nn3-c3ccccc3)CC2)cc1` was 27.4%. The result for `Cc1ccc(-c2cc(C(=O)N3CCN(c4ccccc4O)CC3)c3ccccc3n2)cc1` reads 2.39%.

On to `CC(=O)c1ccc(N2CCN(C(=O)c3ccc(C(=O)c4ccccc4)cc3)CC2)cc1`, for which the inhibition is -1.4%. In the case of `O=C(c1cc(C2CC2)nn1-c1ccccc1)N1CCN(c2ccccc2O)CC1`, the inhibition is 5.58%.

In the case of `O=C(c1ccccc1)N1CCN(c2ccccc2)CC1`, the inhibition is 5.43%. The result for `CCOC(=O)c1c(C)[nH]c(C(=O)N/N=C/c2ccc(OC)c(OC)c2)c1C` reads -4.46%; that for `COc1ccc(NC(=O)c2cccc(NC3=NC4CS(=O)(=O)CC4S3)c2)cc1Cl` (stereo unspecified), 10.8%. For `CCc1nnc(N/N=C\c2ccc(OC(C)=O)c(OC)c2)n1N`, the inhibition is 10.6%. As to `CCC1(CC)C(=O)N(c2ccccc2)C(=N)N(c2ccccc2)C1=O`, the inhibition is -9.62%. For the molecule `N#Cc1cccc(NC(=O)CN2CCN(Cc3ccccc3)CC2)c1`, the inhibition was 10.1%. With `Cc1nc(N)c2c(Cc3cccc4ccccc34)nn(C(C)(C)C)c2n1`, the inhibition is 2.87%. `COc1ccccc1CN(C)C(=O)c1sccc1-c1ccccc1`: the inhibition is -0.12%. Turning to `Cc1ccc(/C(N)=N/OC(=O)c2ccc3ccccc3c2)cc1`, the inhibition is 7.71%. The result for `O=C(NCCCN1CCOCC1)c1cc(-c2ccc(F)cc2)on1` reads 5.56%; that for `C/C(=N/NC(=O)CNC(=O)c1cccs1)c1ccc(Cl)cc1`, 5.28%. With `Oc1ccc2ccccc2c1/C=N/c1nc2c(s1)CCCC2`, the inhibition was 16%.

As for `COc1cccc(C=Nc2ccc3c(c2)CCC3)c1O`, the inhibition was 6.65%. For the molecule `COc1ccc(N=Cc2c(O)ccc3ccccc23)cc1`, the inhibition is 14.5%. With `COc1ccc2c(c1)Cc1sc(NC(=O)c3ccccc3)nc1-2`, the inhibition is 15.1%. `COc1cccc(C=Nc2cc(C)on2)c1O`: the inhibition is 10.4%. With `COc1ccc2c(c1)CCc1sc(NC(=O)c3ccco3)nc1-2`, the inhibition is 9.86%. As for `COc1ccc(Cl)cc1NC(=O)CN(C)C(=O)CCCNC(=O)c1ccc(Cl)cc1`, the inhibition was -0.09%. `CN(C)CCNC(=S)Nc1ccc(Cl)cc1`: the inhibition was 10.1%. `CC(=O)c1ccc(OCc2cc(C(=O)N3CC[C@@H]4CCCC[C@H]4C3)no2)cc1`: the inhibition is 8.61%.

In the case of `COc1ccccc1NC(=O)CSc1nnc(-c2ccoc2C)n1CC1CCCO1` (stereo unspecified), the inhibition is 9.62%. As for `CCCN(CCC)Cc1c(C(=O)N/N=C/c2ccoc2)nnn1-c1nonc1N`, the inhibition is 6.21%. `S=C(NC1CCCCC1)N1CCN(C2CCCCC2)CC1`: the inhibition is 6.75%. The value for `O=C(CSc1nc(Cc2ccccc2)nc2ccccc12)Nc1nc2c(s1)CCCC2` was 18.2%; that for `COc1ccc(N2CCN(C(=O)Cc3ccc(OC)c(OC)c3)CC2)cc1` was 21.6%. For the molecule `COc1cc(CNc2ccc(N3CCCC3)cc2)ccc1OCc1ccccc1`, the inhibition was 7.32%.

For the molecule `COc1cc(CNc2ccc(N3CCN(C(C)=O)CC3)cc2)ccc1OCc1ccc(F)cc1`, the inhibition was 28.5%.

For the molecule `COc1ccc(N2CCN(C(=O)NCc3ccc(OC)c(OC)c3)CC2)cc1`, the inhibition was 23.4%. `O=C(COc1ccccc1)NCC(c1ccco1)N1CCN(c2ccccc2)CC1` (stereo unspecified): the inhibition is -2.01%. The value for `CCCCCC(=O)Nc1ccc(N2CCOCC2)c(S(=O)(=O)Nc2ccc(OC)cc2)c1` was 10.2%. As to `CC(=O)Nc1c(-c2ccccc2)nc2ncccn12`, the inhibition is 16.1%. Turning to `CCN(CC)C(=O)Cn1cc(C(=O)C(=O)N(C)C2CCN(C)CC2)c2ccccc21`, the inhibition was 0.15%. Regarding `COc1cc(/C=N/NC(=S)NCCN2CCOCC2)cc(OC)c1O`, the inhibition is 15.1%. Regarding `Fc1ccc(NC(=S)NCCN2CCOCC2)cc1`, the inhibition is 4.64%. The result for `S=C(NCCCN1CCOCC1)Nc1ccc(Nc2ccccc2)cc1` reads 36.5%; that for `COc1cc(/C=N/NC(=S)NCCN2CCOCC2)cc(OC)c1OC`, 7.18%; that for `S=C(NCCN1CCOCC1)N/N=C/c1ccccc1`, 6.95%. For the molecule `COc1cc(OC)c(OC)cc1/C=N/NC(=S)NCCN1CCOCC1`, the inhibition was -4.53%. As to `O=S(=O)(c1cccc(-c2nc3ccccc3s2)c1)N1CCCC1`, the inhibition is 4.17%. On to `Cc1cc(C(=O)N(NC(=O)C(C)C)c2ccccc2)cs1`, for which the inhibition is 5.75%. On to `C=CCn1c(=O)c(C(=O)Nc2ccc(C)cn2)c(O)c2ccccc21`, for which the inhibition is 7.02%.
